Bioassay records deposited in PubChem BioAssay by National Center for Advancing Translational Sciences (NCATS).
Compounds with a hit are over-represented: about 9.3% of the library has one in this group of screens.
SMN2 splice enh = enhancers of SMN2 splice variant expression | HEK293 SMN2-luciferase splicing reporter, luminescence, 30-36 h | hit rate 2.8% among 210,000 | AID 1458 | Potency, µM (top dose mostly 46.1 µM), for inactives: at the highest dose activity change, positive = activation, hits mostly activators; note: % of control where 0% means no effect; nearly all actives have a fitted effect of over 55% in size
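HEK293 cells carry an SMN2 […]–luciferase reporter in which exon 7 inclusion puts luciferase in frame. Cells were plated 10-12 h before compound addition, then incubated 30-36 h at 37C. ONE-Glo luminescence was read; sodium butyrate at 4.5 mM final served as control.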
ELG1 DNA repair = inhibitors of ELG1-dependent DNA repair in HEK293T cells. Potency, µM (top dose mostly 46.1 µM), inactives show at the highest dose activity change, negative = inhibition, hits mostly inhibitors. AID 504467. hit rate 2.3% among 330,000. HEK293T ELG1-luciferase reporter, luminescence, 16 h; DNA damage induced by 5-fluorouridine; note: % is set by controls: 0 for no effect and ±100 for the full control effect; nearly all actives have a fitted effect of over 55% in size
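Overnight (16 hr) co-exposure of 2,000 cells/well to 5-fluorouridine and compound at 37 °C preceded detection. Luciferase was quantified via ONE-Glo luminescence; loss of signal denotes inhibition.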
NPC1 prom act = NPC1 promoter activation; Huh7 NPC1 promoter luciferase reporter, 24 h; Potency, µM (top dose mostly 9.22 µM), for the others: at the top dose activation, actives largely listed as activators; hit rate 2.4% among 320,000; note: % of control where 0% means no effect; nearly all actives have a fitted effect of over 60% in size
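Readout is luciferase luminescence, reflecting NPC1 promoter activation in stably transfected Huh7 cells after 24 h compound exposure at 37 °C in reduced-serum medium with 10% FBS.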
Rab9 prom act = Rab9 promoter activation. Potency, µM (highest dose often 9.22 µM), for inactives: at the highest dose activation, negative = inhibition, most hits filed as activators. Huh7 Rab9 promoter-luciferase reporter, luminescence, 24 h. hit rate 2.8% among 320,000; note: % of control where 0% means no effect; nearly all actives have a fitted effect of over 60% in size
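Stable Rab9-luc Huh7, 1500 cells/well, 2 h settle; cmpd in DMSO, 24 h, 37 °C/5% CO2; luciferase reagent 10 min RT; luminescence.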
FLuc counter = firefly luciferase modulation, counter-screen for miR-21 project | P08659 | purified FLuc, Km substrates, luminescence inhibition | Potency, µM (series often up to 57.5 µM), without a hit: at the top dose activity change, negative = inhibition, actives largely listed as inhibitors | hit rate 6.9% among 360,000;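 note: plate controls were vehicle for no effect and reference inhibitor for full effect; nearly all actives have a fitted effect of over 55% in size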
Target sequence (P08659 whole entry, looked up): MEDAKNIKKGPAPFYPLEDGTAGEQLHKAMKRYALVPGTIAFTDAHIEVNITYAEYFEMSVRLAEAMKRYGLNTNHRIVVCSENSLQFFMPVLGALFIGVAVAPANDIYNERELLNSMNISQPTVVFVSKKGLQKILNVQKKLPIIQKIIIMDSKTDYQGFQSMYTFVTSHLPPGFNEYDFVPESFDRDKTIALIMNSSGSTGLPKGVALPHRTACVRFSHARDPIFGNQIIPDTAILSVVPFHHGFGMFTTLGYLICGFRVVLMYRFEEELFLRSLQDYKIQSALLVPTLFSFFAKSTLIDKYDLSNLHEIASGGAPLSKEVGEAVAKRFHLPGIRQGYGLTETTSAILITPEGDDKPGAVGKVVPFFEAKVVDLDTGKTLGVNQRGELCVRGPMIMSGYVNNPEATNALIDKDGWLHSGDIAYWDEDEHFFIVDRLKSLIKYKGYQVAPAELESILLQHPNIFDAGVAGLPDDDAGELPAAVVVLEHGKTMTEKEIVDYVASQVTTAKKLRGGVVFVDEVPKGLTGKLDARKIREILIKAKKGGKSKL
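Purified P. pyralis luciferase (10nM final) with 10uM D-luciferin and 10uM ATP (Km levels) in 50mM Tris acetate pH 7.5, 10mM Mg acetate, 0.01% Tween-20, 0.05% BSA; qHTS 6-point titration, ~60 µM downward; luminescence read.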
ELG1 genotoxic = genotoxicity induction in ELG1-luciferase HEK293T cells. HEK293T ELG1-luciferase reporter, luminescence, 16 h. Potency, µM (top dose mostly 46 µM), for inactives: top-dose activity change, positive = activation, actives largely listed as activators. hit rate 1.3% among 330,000; note: % of control where 0% means no effect; nearly all actives have a fitted effect of over 60% in size
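Quantitative HTS format in 1536-well plates. HEK293T ELG1-luciferase reporter cells receive test compound and are incubated 16 hr at 37 °C, 5% CO2; ONE-Glo added, 30 min room temperature, then luminescence read.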
Starred values were filed as active, the others as inactive; ? = inconclusive; nt = no result given; [ ] = dose if it differs, or a comment. Calls come from the whole dose curve; as a rule, active = well fitted curve in the direction sought with a large enough effect; inconclusive = small, poorly fitted or top-dose-only effect, or another doubt; inactive = no such curve, though single readings can be large; an effect the other way counts as inactive or inconclusive. Potency is the fitted concentration of half-maximal effect.

SMILES | SMN2 splice enh | ELG1 DNA repair | NPC1 prom act | Rab9 prom act | FLuc counter | ELG1 genotoxic
Cc1ccc(NC(=O)CCNS(=O)(=O)c2cccs2)cc1F | 7.2% | 2.0% | 0.0% | -3.5% | -18.0% | 3.4%
Cc1ccc(NC(=O)N2CCCC(c3ccccc3)C2)cc1 (stereo unspecified) | nt | 1.7% | 2.5% | 22.5% | 12µM* | 1.8%
Cc1nn(C)c(N)c1-c1ccccc1 | -9.8% | 5.9% | -7.5% | 3.0% | 1.5% | 7.7%
N=C1S/C(=C\c2cn[nH]c2-c2ccc(F)cc2)C(=O)N1c1ccccc1F | 12.6µM* | ? | 3.16µM* | 3.98µM* | ? | 10.2%
Cc1ccc(-n2nc(C(=O)NCCN(C)C)c(=O)n(C)c2=O)cc1 | nt | nt | nt | nt | 3.4% | nt
O=C(Nc1ccc2c(c1)OCO2)c1ccc(CO)cc1 | nt | ? | 3.16µM* | 2.82µM* | 9.53µM* | ?
Cc1ccc(-c2n[nH]c(Cc3ccccc3)n2)cc1 | nt | ? | 2.82µM* | 2.51µM* | 19µM* | ?
Cn1cc(C(=O)N/N=C/C(Br)=C\c2ccccc2)ccc1=O | 14.6% | -0.2% | -7.4% | 11.4% | ? | 14.5%
Cc1ccc(O)c(-c2cc(-c3cccc(Br)c3)n[nH]2)c1 | nt | ? | ? | 4.47µM* | 12µM* | 23.1µM*
C(=C\c1ccccc1)/C=N/Nc1ccc2nncn2n1 | nt | ? | ? | -3.7% | -13.0% | 4.7%
COc1ccccc1C(=O)Nc1nc(-c2ccc3c(c2)OCCO3)cs1 | -39.8% | 4.4% | -7.2% | 4.5% | ? | -2.8%
CCn1c(C(=O)NCc2ccccc2Br)cc2oc3ccccc3c21 | 4.47µM* | nt | nt | nt | -10.0% | nt
COc1cc(/C=C2\SC(=S)N(CCC(=O)Nc3ccc(O)cc3)C2=O)cc(OC)c1OC | nt | 23.1µM* | -8.1% | -8.1% | 4.2% | 0.3%
CCCCNc1c(-c2cccc(-c3cc(C(C)=O)cs3)c2)nc2ccc(C)cn12 | nt | ? | 12.2% | 2.0% | 10.7µM* | -16.1%
COc1cccc(C(=O)Nc2cccc3cccnc23)c1OC | nt | ? | 10.4% | 0.9% | 23.9µM* | 9.0%
CCC(=O)Nc1ccc(NC(=O)c2ccco2)c(OC)c1 | 40.0% | ? | 23.7% | ? | 1.7%[2.3 µM] | ?
CCC(c1nc2ccccc2c(=O)n1-c1cccnc1)N1C(=O)c2ccccc2C1=O (stereo unspecified) | ? | -1.2% | -3.5% | -3.2% | -0.1% | -0.8%
CCOC(=O)c1c(C)[nH]c(C(=O)COC(=O)c2[nH]c(C)c(C(C)=O)c2C)c1C | -4.6% | ? | -7.0% | -16.1% | -1.8% | 6.9%
Cc1c(NC(=O)Nc2cccc(F)c2)c(=O)n(-c2ccccc2)n1C | nt | -11.2% | 1.9% | -3.7% | -0.8% | 7.2%
Cc1ccc(NC(=O)CCC(=O)NNC(=O)C(C)(C)C)c(C)c1 | 18.4% | 10.4% | -2.2% | 0.4% | 5.3% | -2.9%
COc1cccc2sc3cc(NCCCN4CCOCC4)ccc3c(=O)c12 | nt | 13.1% | nt | nt | nt | 5.6%
Cc1ccc(C)c(NC(=O)c2nc(-c3ccccc3)n(-c3ccccc3)n2)c1 | -5.8% | ? | 1.5% | 0.8% | 0.4% | -12.3%
O=C(NC(=S)Nc1ccccc1Br)C1CCCC1 | nt | ? | ? | 15.1% | 19µM* | ?
O=C(c1ccccc1F)N1CCN(c2ccc([N+](=O)[O-])c(NCc3cccnc3)c2)CC1 | nt | ? | 1.5% | -2.3% | -0.5% | -4.4%
Cc1c(NC(=O)c2ccc(-c3ccccc3)cc2)cccc1C(=O)O | nt | ? | ? | ? | 0.601µM* | 0.291µM*
SMILES | SMN2 splice enh | ELG1 DNA repair | NPC1 prom act | Rab9 prom act | FLuc counter | ELG1 genotoxic
CCc1ccc2oc(-c3ccc(OC)cc3)cc(=Nc3cccc(C(=O)O)c3)c2c1 | ? | ? | ? | 3.16µM* | 5.36µM* | 4.11µM*
CCOc1ccc2nc(NC(=O)c3ccc(OCC4CCCO4)cc3)sc2c1 (stereo unspecified) | ? | ? | 26.7% | 15.5% | 2.69µM* | -0.8%
O=C(OCC(=O)c1ccc(Cl)s1)c1cnccn1 | nt | -0.5% | -4.5% | 8.1% | 19µM* | 2.3%
CCC(=O)NNc1ncnc2c1cnn2-c1cccc(C)c1 | -7.1% | 0.7% | 0.6% | -1.5% | -10.6% | 5.1%
Cc1ccc(NC(=O)Cc2ncon2)cc1Cl | nt | ? | 7.7% | 17.0% | 15.1µM* | 5.1%
CCCCn1c(N)c(N(CCOC)C(=O)c2c(C)noc2C)c(=O)[nH]c1=O | nt | 2.8% | -0.7% | -2.7% | 3.3% | 0.9%
CC(=O)Nc1nc(COc2ccccc2)cs1 | 17.8µM* | ? | 3.16µM* | ? | ? | 10.3µM*
CCCCn1c(NC(=O)c2ccccc2Cl)c(C#N)c2nc3ccccc3nc21 | -36.6% | 23.1µM* | 0.5% | -1.7% | 5.3% | -9.9%
Cc1cc(C)c(S(=O)(=O)Nc2ccc(-c3ccc(N4CCCCC4)nn3)cc2)c(C)c1 | nt | nt | nt | nt | 13.5µM* | nt
Cc1ccc2nc(-c3ccc(Cl)c(NC(=O)c4cccnc4)c3)oc2c1 | -3.8% | nt | nt | nt | 0.601µM* | nt
O=C(Nc1ccc(Cl)c(Cl)c1)c1ccc2c(c1)OCO2 | nt | ? | 0.794µM* | 0.562µM* | 1.51µM* | 4.61µM*
Cc1ccc(NC(=S)N2CCCC(c3nc4ccccc4[nH]3)C2)cc1 (stereo unspecified) | -1.3% | -0.3% | 0.4% | -1.3% | -10.2% | 0.0%
O=C(Nc1ccccc1C(=O)O)c1cccc(C(=O)Nc2ccccc2C(=O)O)c1 | nt | ? | -0.2% | 0.7% | 19µM* | -16.1%
CN(CC(=O)Nc1ccc(F)c(F)c1F)c1ncnc2sccc12 | -40.1% | ? | 0.4% | 3.6% | 0.3% | -7.2%
CCOC(=O)c1c(C)oc2nc(C)nc(NCc3ccccc3OC)c12 | nt | nt | nt | nt | -9.5% | nt
Cc1[nH]n(-c2cccc(Cl)c2)c(=O)c1C=NC12CN3CN(CN(C3)C1)C2 | -7.2% | -9.7% | -0.5% | 2.4% | -1.3% | 1.0%
COc1ccc(C(=O)N/N=C/C(Br)=C/c2ccccc2)cc1 | 11.3% | 3.4% | 8.8% | 19.4% | 3.01µM* | -2.2%
CCC(=O)N1N=C(c2ccccc2)CC1c1ccc([N+](=O)[O-])cc1 (stereo unspecified) | -1.9% | -1.1% | -2.2% | 1.8% | 3.7% | 5.9%
COc1ccc(OC)c(C2Nc3nc4ccccc4n3C(C)=C2C(=O)Nc2ccc(C)cc2C)c1 (stereo unspecified) | 7.94µM* | -0.5% | -7.0% | -6.3% | 5.8% | 1.3%
Cc1ccccc1N(C)S(=O)(=O)c1nnc(NC(=O)C(C)C)s1 | nt | nt | nt | nt | -3.0% | nt
Cc1ccnc(NC2CCCCC2)c1 | 4.7% | 21.3% | -11.9% | 8.8% | ? | -1.4%
